This passage reports composite z-score and z-score results from PubChem BioAssay.

The source made the active and inactive calls. Unless noted, no rule for the calls is given here.

Experiment [1] is described as follows: compounds binding Alexa647 anti-His antibody – biochemical, small-molecule microarray, 635 nm fluorescence, artefact control for SMM control protein annotation, primary screen (AID 1128).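 Also: score merges feature fluorescence with signal-to-noise for each printed compound spot.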 Particulars: higher = more signal.
The test system of experiment [2] is Human papillomavirus type 1a E7 protein (residues 1-88). Put plainly: HPV1a E7 small-molecule binders, primary screen, biochemical, small-molecule microarray, residues 1-88, 635 nm (AID 1129). Conditions: small-molecule microarray binding, fluorescence 635 nm; higher = more signal.
Experiment [3] addresses Focal adhesion kinase 1 (Homo sapiens) (UniProt Q05397). Put plainly: PTK2 protein binding on printed compound slides – biochemical, small-molecule microarray, 635/667 nm fluorescence, BSA, DTT, primary screen (AID 1130).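 Also: composite of spot emission at 667 nm and signal to noise over triplicate slides.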 Particulars: 635 nm fluorescence, higher = more signal.
The test system of experiment [4] is Fibrinogen (Alexa647-labelled). Put plainly: Alexa647-fibrinogen binding to printed small molecules – biochemical, small-molecule microarray, 635/667 nm fluorescence, artefact control for SMM control-protein annotation, profiling panel (AID 1131).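 Also: z-score merges 667 nm fluorescence with per-spot signal-to-noise over triplicate slides.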 Conditions: fibrinogen-A647 binding fluorescence, higher = more signal.
The target of experiment [5] is Follistatin (Homo sapiens) (UniProt P19883). Briefly: FST protein binding to printed compounds – biochemical, small-molecule microarray, 635/667 nm fluorescence, primary screen (AID 1132). Particulars: 635 nm fluorescence, higher = more signal.
The target in experiment [6] is Fibroblast growth factor 2 (Homo sapiens) (UniProt P09038). Briefly: basic fibroblast growth factor binding to printed compounds – biochemical, small-molecule microarray, 635/667 nm fluorescence, primary screen (AID 1133). Conditions: FGF2, fluorescence 635/667, higher = more signal.
Experiment [7] is described as follows: JC-1 mitochondrial potential readout, lung cancer cells – cell-based, A549, JC-1 fluorescence, basal, 24 h, 100 nL, profiling panel (AID 1138).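 Also: A549 lung adenocarcinoma cells under basal conditions with no added stimulus; test concentration not given here.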 Particulars: higher = more signal.
In another experiment the test system is Lefty1. Briefly: Lefty1 protein binding to printed compounds – biochemical, small-molecule microarray, 635/667 nm fluorescence, primary screen (AID 1139). Particulars: fluorescence 635/667, higher = more signal.
Experiment [8] has as its system wheat germ agglutinin (Triticum aestivum), Alexa647-labelled. Put plainly: Alexa647-WGA lectin binding to printed small molecules – biochemical, small-molecule microarray, 635/667 nm fluorescence, artefact control for SMM control-protein annotation, profiling panel (AID 1140).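 Also: score merges 667 nm feature emission with signal to noise over triplicate slides.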 Particulars: WGA-A647 binding, 635 nm fluorescence, higher = more signal.
The target of experiment [9] is Luciferin 4-monooxygenase (Photinus pyralis) (UniProt P08659). Put plainly: inhibition of purified Photinus pyralis luciferase – biochemical, luminescence, purified enzyme, 2006 set, primary screen (AID 1141).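 Also: cell-free assay with purified firefly luciferase at 100 ng per well in PBS; test concentration not given here.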 Conditions: purified firefly luciferase, SteadyGlo luminescence, 30 min; higher = more signal, called active from +8 up or from −8 down.
Experiment [10] relates to Wnt5a (protein binding on small-molecule microarray). Put plainly: small molecules binding Wnt5a protein – biophysical, small-molecule microarray, 635/667 nm fluorescence, primary screen (AID 1142).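 Also: fluorescence read at 667 nm with signal to noise per printed feature.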 Conditions: 635 nm fluorescence, higher = more signal.
The nature of experiment [11]: ATP-based viability of Huh7 replicon cells – cell-based, CellTiter-Glo luminescence, basal, 48 h, cytotoxicity control for HCV replication inhibitor project, primary screen (AID 1143).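 Also: Huh7 hepatoma cells carrying a hepatitis C replication reporter with no stimulus; test concentration not given here.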 Particulars: higher = more signal, called active from +8 up or from −8 down.
Experiment [12] is described as follows: Pseudomonas biofilm growth suppression – PAO1 strain, BacTiter-Glo luminescence, LB-PBS, primary screen (AID 1144). Particulars: P. aeruginosa PAO1 biofilm, 12 h, higher = more signal.
Experiment [13] in a line: basal CRE-LacZ reporter activity in PC12 – cell-based, unstimulated, primary screen (AID 1145). Conditions: no forskolin, luminescence, 4.5 h, higher = more signal, called active from +8 up or from −8 down.
The nature of experiment [14]: forskolin-driven CRE-LacZ activity in PC12 – cell-based, CRE-LacZ reporter, forskolin-stimulated, primary screen (AID 1146).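 Also: PC12 cells with 6xCRE LacZ reporter stimulated by forskolin 10 µM; beta-galactosidase reporter signal reflecting CREB driven transcription.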 Conditions: luminescence, 4.5 h, higher = more signal, called active from +8 up or from −8 down.
The target of experiment [15] is Streptavidin (Streptomyces avidinii) (UniProt P22629). Put plainly: compounds binding control protein streptavidin – biophysical, small-molecule microarray, 635/667 nm fluorescence, artefact control for SMM compound annotation, primary screen (AID 1147).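 Also: signal reflects streptavidin binding to arrayed compounds as a control protein.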 Conditions: higher = more signal.
A short description of experiment [16]: probe aInhba binding on compound microarray – biochemical, small-molecule microarray, 635/667 nm fluorescence, primary screen (AID 1148).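 Also: score merges 667nm spot fluorescence with signal-to-noise for antibody binding to printed compounds.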 Particulars: higher = more signal.
Experiment [17] deals with Torsin-1A (Homo sapiens) (UniProt O14656). Put plainly: TOR1A wild-type binding on microarray – cell lysate, small-molecule microarray, lysate, 635/667 nm, primary screen (AID 1149). Particulars: COS7 hTOR1A-WT lysate, 635 nm fluorescence, higher = more signal.
Experiment [18] has the same target. Put plainly: torsin A mutant lysate binding on microarrays – cell lysate, small-molecule microarray, COS7 lysate, 635/667 nm fluorescence, primary screen (AID 1150).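 Also: score pools 667 nm emission and signal to noise measuring lysate protein binding.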 Particulars: COS7 hTOR1A mutant lysate, 635 nm fluorescence, higher = more signal.
The test system of experiment [19] is Sonic hedgehog protein (Shh). Put plainly: Sonic hedgehog microarray binding compounds – biochemical, small-molecule microarray, 635/667 nm fluorescence, primary screen (AID 1151).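 Also: Shh protein binding to compounds spotted on small-molecule microarray slides; score combines spot fluorescence intensity with signal-to-noise across triplicate slides.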 Particulars: 635 nm fluorescence, higher = more signal.

Chain of Streptavidin (Streptomyces avidinii) (P22629 whole entry, looked up): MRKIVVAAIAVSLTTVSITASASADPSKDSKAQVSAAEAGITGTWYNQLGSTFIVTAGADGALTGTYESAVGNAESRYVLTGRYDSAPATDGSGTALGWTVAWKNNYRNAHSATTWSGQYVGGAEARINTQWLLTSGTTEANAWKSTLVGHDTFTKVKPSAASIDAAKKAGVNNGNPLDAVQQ
Chain of Fibroblast growth factor 2 (Homo sapiens) (P09038 whole entry, looked up): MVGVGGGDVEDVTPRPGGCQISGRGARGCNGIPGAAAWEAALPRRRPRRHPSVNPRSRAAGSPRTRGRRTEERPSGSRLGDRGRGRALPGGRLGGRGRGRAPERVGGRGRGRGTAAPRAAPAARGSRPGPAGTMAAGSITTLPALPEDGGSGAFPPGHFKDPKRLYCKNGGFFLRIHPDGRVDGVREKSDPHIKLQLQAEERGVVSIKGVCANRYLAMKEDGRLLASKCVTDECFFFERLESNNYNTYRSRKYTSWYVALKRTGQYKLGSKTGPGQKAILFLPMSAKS
Chain of Torsin-1A (Homo sapiens) (O14656 whole entry, looked up): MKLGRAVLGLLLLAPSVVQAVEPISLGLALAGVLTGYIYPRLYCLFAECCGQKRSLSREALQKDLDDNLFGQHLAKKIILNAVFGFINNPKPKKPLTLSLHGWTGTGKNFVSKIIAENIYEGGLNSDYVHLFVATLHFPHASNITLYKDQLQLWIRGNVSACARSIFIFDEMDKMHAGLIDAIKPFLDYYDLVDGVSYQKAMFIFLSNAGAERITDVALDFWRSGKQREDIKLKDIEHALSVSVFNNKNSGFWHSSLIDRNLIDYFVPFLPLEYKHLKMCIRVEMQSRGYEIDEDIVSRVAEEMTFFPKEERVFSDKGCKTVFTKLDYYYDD
Chain of Follistatin (Homo sapiens) (P19883 whole entry, looked up): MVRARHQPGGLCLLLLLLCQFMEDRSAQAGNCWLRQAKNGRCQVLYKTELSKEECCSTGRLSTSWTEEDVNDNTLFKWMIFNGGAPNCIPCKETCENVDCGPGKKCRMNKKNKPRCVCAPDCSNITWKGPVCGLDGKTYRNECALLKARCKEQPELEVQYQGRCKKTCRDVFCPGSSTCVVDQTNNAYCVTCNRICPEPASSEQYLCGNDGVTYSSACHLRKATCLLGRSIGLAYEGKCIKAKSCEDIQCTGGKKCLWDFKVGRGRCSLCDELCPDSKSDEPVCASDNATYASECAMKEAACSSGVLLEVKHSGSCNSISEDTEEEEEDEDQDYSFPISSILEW
Chain of Luciferin 4-monooxygenase (Photinus pyralis) (P08659 whole entry, looked up): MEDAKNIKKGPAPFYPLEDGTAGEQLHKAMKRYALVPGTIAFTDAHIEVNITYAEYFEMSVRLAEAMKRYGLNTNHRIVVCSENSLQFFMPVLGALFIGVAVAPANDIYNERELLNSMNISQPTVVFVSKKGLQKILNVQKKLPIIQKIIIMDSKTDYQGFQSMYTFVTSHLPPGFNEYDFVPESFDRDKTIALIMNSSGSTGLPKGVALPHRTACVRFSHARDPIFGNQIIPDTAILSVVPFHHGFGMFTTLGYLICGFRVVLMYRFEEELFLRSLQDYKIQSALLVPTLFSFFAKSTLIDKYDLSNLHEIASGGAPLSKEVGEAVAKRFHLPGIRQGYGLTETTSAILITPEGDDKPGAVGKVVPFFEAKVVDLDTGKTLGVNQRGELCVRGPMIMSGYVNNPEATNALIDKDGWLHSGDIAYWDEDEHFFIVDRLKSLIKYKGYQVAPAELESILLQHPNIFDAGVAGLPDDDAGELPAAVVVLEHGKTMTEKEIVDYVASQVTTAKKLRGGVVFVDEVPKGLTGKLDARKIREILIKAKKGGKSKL
Chain of Focal adhesion kinase 1 (Homo sapiens) (Q05397 whole entry, looked up): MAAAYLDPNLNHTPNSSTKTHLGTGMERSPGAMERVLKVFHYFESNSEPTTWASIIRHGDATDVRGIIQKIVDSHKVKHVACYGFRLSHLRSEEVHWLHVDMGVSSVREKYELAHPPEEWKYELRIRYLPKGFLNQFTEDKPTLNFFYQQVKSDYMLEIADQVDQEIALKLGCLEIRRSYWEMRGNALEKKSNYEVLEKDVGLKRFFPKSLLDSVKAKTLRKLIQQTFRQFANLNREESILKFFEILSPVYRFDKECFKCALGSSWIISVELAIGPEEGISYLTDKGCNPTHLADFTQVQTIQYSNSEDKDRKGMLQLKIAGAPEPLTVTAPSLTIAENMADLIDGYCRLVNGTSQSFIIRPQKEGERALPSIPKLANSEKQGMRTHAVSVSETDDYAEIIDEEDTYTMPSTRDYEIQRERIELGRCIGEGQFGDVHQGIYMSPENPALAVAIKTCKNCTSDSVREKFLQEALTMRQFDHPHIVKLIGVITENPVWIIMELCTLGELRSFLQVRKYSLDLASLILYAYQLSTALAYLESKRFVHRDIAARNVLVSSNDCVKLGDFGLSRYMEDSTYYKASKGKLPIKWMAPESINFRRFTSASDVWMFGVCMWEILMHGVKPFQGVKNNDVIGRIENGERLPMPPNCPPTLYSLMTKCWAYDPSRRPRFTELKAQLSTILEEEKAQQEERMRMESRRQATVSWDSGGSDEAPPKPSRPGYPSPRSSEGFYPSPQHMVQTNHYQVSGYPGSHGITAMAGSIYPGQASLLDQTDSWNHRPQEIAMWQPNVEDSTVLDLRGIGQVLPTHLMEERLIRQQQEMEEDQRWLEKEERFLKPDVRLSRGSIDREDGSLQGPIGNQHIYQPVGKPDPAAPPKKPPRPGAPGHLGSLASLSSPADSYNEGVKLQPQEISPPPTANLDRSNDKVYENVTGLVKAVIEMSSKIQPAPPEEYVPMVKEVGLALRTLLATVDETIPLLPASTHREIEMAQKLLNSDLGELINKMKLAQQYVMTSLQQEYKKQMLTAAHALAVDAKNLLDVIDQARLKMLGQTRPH

In the case of `C=CC[C@]12N=C(c3ccc(OCCCO)cc3)O[C@H]1c1ccccc1N(C)C2=O`, the composite z-score in experiment [1] came to 2.7; in experiment [2], 1.2; in experiment [3] it was 1.37; in [4], 0.325; in [5], 1.46; in experiment [6], 0.837. Moreover, the composite z-score in the experiment on Lefty1 is 0.501; in experiment [8], 0.675; in experiment [10] it was 0.305; in experiment [15], -0.283; in experiment [16] it was 0.435; with Torsin-1A (Homo sapiens) [17] it was -0.0323. Further, the values for the composite z-score (with Torsin-1A (Homo sapiens) [18]; in experiment [19]) were 0.468 and 1.28, respectively. Besides, the z-score in experiment [7] was -0.829; in experiment [9], -7.68 (inactive); in experiment [11], -4.59 (inactive); in experiment [12], -1.2 (inactive); in experiment [13] it was 0.549 (inactive); in [14], -1.18 (inactive).
As to `COC(=O)[C@@]1(Cc2ccc(OC)cc2)[C@H]2c3cc(C(=O)N4CCCC4)n(CCc4cc5ccccc5[nH]4)c3C[C@H]2CN1C(=O)c1ccccc1`, the composite z-score in [1] amounted to 2.2; in experiment [2] it was 1.25; in [3], 0.832; in experiment [4] it was 0.98; in [5] it was 1.18; in experiment [6], 0.754. Further, the composite z-score is -0.246 in the experiment on Lefty1; 1.05 in experiment [8]; 0.409 in experiment [10]; 1.58 in experiment [15]; 0.352 in experiment [16]; 0.368 with Torsin-1A (Homo sapiens) [17]. The composite z-score with Torsin-1A (Homo sapiens) [18] was 1.38; in [19], -0.309. The z-score was 1.3 in experiment [7]; 1.91 (inactive) in [9]; -1.84 (inactive) in experiment [11]; 0.497 (inactive) in experiment [12]; -0.189 (inactive) in experiment [13]; 0.375 (inactive) in experiment [14].
As for `NC(=O)N1C(=O)C2C(C1=O)C1C=C(c3ccc(CO)cc3)C2C(C2CC2)N1Cc1sc2ccccc2c1Cl` (stereo not given), the composite z-score in experiment [1] was 2.42; in experiment [2] it was 1.13; in experiment [3], -0.159; in [4], 0.985; in [5], 0.855; in experiment [6] it was 1.62. The composite z-score was 1.16 with Lefty1; 1.12 in experiment [8]; 0.323 in experiment [10]; 1.43 in [15]; -0.0313 in experiment [16]; 1.19 with Torsin-1A (Homo sapiens) [17]. Moreover, the composite z-score with Torsin-1A (Homo sapiens) [18] was found to be 0.83; in experiment [19], 1.38. In addition, the z-score in experiment [7] was 1.46; in experiment [9], -2.36 (inactive); in experiment [11], -3.73 (inactive); in experiment [12] it was 0.447 (inactive); in experiment [13], 4.42 (inactive); in experiment [14], -1.63 (inactive).
In the case of `CC(C)C(=C=CC[C@H](O)c1ccc(OCCO)cc1)C[C@H](O)c1cc(Cl)cc(Cl)c1O`, the composite z-score was 2.46 in experiment [1]; 1.09 in experiment [2]; -0.0133 in [3]; 0.134 in experiment [4]; 0.996 in [5]; 1.09 in experiment [6]. For the same compound, the composite z-score with Lefty1 amounted to 1.22; in experiment [8], 0.539; in [10], 0.0991; in experiment [15] it was 0.122; in experiment [16], 0.153; with Torsin-1A (Homo sapiens) [17] it was 0.895. Further, the composite z-score amounted to 0.656 with Torsin-1A (Homo sapiens) [18] and 1.71 in [19]. Further, the z-score is 1.78 in [7]; -1.78 (inactive) in experiment [9]; -3.24 (inactive) in experiment [11]; 0.0919 (inactive) in experiment [12]; 7.76 (inactive) in [13]; -0.457 (inactive) in experiment [14].
On to `CCCc1cccc(=O)o1`, for which the composite z-score in experiment [1] amounted to 0.439; in experiment [2], 0.799; in [3], 0.106; in experiment [4], 0.915; in experiment [5], 0.793; in experiment [6], 0.223. The composite z-score was 0.614 with Lefty1; 0.782 in experiment [8]; 0.0303 in experiment [10]; 0.216 in [15]; -0.128 in [16]; 1.08 with Torsin-1A (Homo sapiens) [17]. For the same compound, the composite z-score was 0.5 in the experiment with Torsin-1A (Homo sapiens) [18] and 0.542 in experiment [19]. For the same compound, the z-score in experiment [7] was 0.352; in experiment [9], 2.08 (inactive); in [11] it was -1.62 (inactive); in [12], -0.848 (inactive); in experiment [13], -0.574 (inactive); in experiment [14], 0.646 (inactive).
